# Source: PubChem BioAssay (National Center for Advancing Translational Sciences (NCATS))
# Sampled rows, rich in hits. Any-hit rate of the full collection: about 2.4%.
# D2 antag: HTS Assay for Allosteric Antagonists of the Human D2 Dopamine Receptor: Primary Screen for Antagonists. 340,000 tested, 2% active. inhibition, % at 10 µM. D(2) dopamine receptor (Homo sapiens), P14416. AID 485344, 2010. HEK293 TREx D2 cells, calcium flux, dopamine EC80; in the data active means inhibition above about 30%; inactive means below that, where a call was filed; further: 0% is about no effect
# Target sequence (P14416 whole entry, looked up): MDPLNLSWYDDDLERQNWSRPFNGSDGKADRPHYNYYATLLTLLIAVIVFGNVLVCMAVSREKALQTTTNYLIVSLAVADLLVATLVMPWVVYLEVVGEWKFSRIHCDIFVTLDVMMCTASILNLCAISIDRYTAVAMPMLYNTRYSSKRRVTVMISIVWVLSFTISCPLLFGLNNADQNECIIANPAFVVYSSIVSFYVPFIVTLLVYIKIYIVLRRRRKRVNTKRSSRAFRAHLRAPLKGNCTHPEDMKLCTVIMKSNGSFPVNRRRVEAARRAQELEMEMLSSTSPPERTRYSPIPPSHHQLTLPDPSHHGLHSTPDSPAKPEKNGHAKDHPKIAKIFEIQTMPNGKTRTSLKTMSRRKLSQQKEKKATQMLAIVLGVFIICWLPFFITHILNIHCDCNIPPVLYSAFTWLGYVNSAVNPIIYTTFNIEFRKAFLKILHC
#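 Overnight-induced (tetracycline, 30 C) HEK293 T-REx cells carrying force-coupled D2 receive a no-wash calcium dye, then compound, then EC80 dopamine at 180 s; signals are read kinetically throughout.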
# D2 ag-1: Beta-Arrestin HTS for Positive Allosteric Modulators of the Human D2 Dopamine Receptor: Agonists | 360,000 tested, 0.084% active | activation, % (concentration not given with the values) | DiscoveRx PathHunter D2 beta-arrestin, luminescence, 90 min; 100% = 57 uM dopamine signal | D(2) dopamine receptor (Homo sapiens), P14416; in the data active means activation above about 40%
#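 DiscoveRx PathHunter D2 beta-arrestin cells (2,100/well) attached overnight, then compound-stimulated 90 min at 37 C in HBSS/10 mM HEPES/0.1% Tween-20 buffer; beta-galactosidase complementation read by luminescence after 1 h at ambient temperature. Dopamine 57 uM final (EC100) as control.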
# D2 PAM-1: Beta-Arrestin HTS for Positive Allosteric Modulators of the Human D2 Dopamine Receptor: Potentiators; D(2) dopamine receptor (Homo sapiens), P14416; DiscoveRx D2 beta-arrestin cells, luminescence, 90 min; 100% = 57 uM dopamine signal; potentiation, % (concentration not given with the values); 360,000 tested, 0.23% active; in the data active means potentiation above about 50%
#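 PathHunter beta-arrestin assay in DiscoveRx D2 cells. Compounds were added with an EC20 of dopamine (50 nM final) for 90 min at 37 deg C. Luminescence was read 1 h after detection reagent, with 57 uM dopamine as the EC100 control.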
# D2 ag-2: HTS Assay for Allosteric Agonists of the Human D2 Dopamine Receptor: Primary Screen for Agonists | D(2) dopamine receptor (Homo sapiens), P14416 | HEK293 T-REx D2 cells, calcium flux agonist mode | activation, % at 2 µM | 340,000 tested, 0.53% active | AID 485358, 2010;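 active means activation over 3 SD above normal in the single-dose calcium agonist read, cut at about 30% in these data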; further: 0% is about no effect
#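 In this primary screen, compounds producing a positive calcium signal within 180 s of addition to tetracycline-induced, force-coupled HEK293 Trex D2 cells are flagged; cells are dye-loaded with a no-wash calcium kit beforehand.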
# D2 PAM-2: HTS Assay for Positive Allosteric Modulators of the Human D2 Dopamine Receptor: Primary Screen for Potentiators; D(2) dopamine receptor (Homo sapiens), P14416; HEK293 T-REx D2, calcium flux, EC20 dopamine potentiation; potentiation, % at 10 µM; 340,000 tested, 0.34% active;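 active means potentiation over 3 SD above the plate norm, cut at about 30% in these data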; further: 0% is about no effect
#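 Potentiation of an EC20 dopamine calcium response is measured in a force-coupled, tetracycline-inducible Hek293 Trex D2 line. Compound-only kinetic reads over 180 s flag agonists before dopamine addition.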
# The depositor's hits bear a star; . = no result shown.
SMILES,D2 antag,D2 ag-1,D2 PAM-1,D2 ag-2,D2 PAM-2
Cn1c(-n2cccc2)c(-c2c(-c3ccc(F)cc3)[nH]c3c2c(=O)n(C)c(=O)n3C)c(=O)n(C)c1=O,.,.,.,2,19
Cc1ccc(Nc2c([N+](=O)[O-])c(=O)oc3ccccc23)cc1,31*,-7,-18,1,-9
COc1ccc(CC(=O)N/N=C(\C)c2cccc(NC(=O)C3CC3)c2)cc1,-3,-3,-18,-1,4
N#Cc1c(-c2ccccc2)nc(SCc2cccc(Cl)c2)[nH]c1=O,30*,2,1,-1,0
COc1ccc(NC(=O)C(c2ccc(OC)cc2)N(C)C(=O)CNC(C)=O)cc1 (stereo not given),38*,-1,-9,0,-4
OC(CN1CCN(Cc2ccc3c(c2)OCO3)CC1)c1c[nH]c2ccccc12 (stereo not given),-1,-1,-15,0,-31
CN(C)c1ccc(-c2nc(-c3cc4cc(Cl)ccc4oc3=O)cs2)cc1,.,.,.,1,12
CCC(=O)c1ccc(OCC(=O)NCCC2=CCCCC2)c(OC)c1,-4,-1,-4,-1,-1
O=C(CN1C(=O)COc2ccc(S(=O)(=O)N3CCCC3)cc21)N1CCCC1,-7,-3,-6,0,1
COc1ccc(Nc2cc(C(=O)NCCCN3CCOCC3)c3ccccc3n2)cc1OC,30*,-6,-10,0,-5
Cn1c(Cl)c(/C=N/OC(=O)c2ccc(Cl)cc2)c2ccccc21,56*,1,-2,0,-3
COC(=O)c1ccc(C(=O)NC(=S)Nc2nc3c(s2)CCCC3)cc1,.,-1,10,.,.
Cc1ccc(OCCNC(=O)CCNS(=O)(=O)c2ccc(C)cc2)cc1,30*,-6,-19,0,6
CC1CCN(CCCNC(=O)c2n[nH]c(=O)c3ccccc23)CC1,41*,-1,-37,0,-13
O=C(CN1CCN(c2ccccc2)CC1)NC(=O)NCc1ccco1,-15,2,0,39*,-11
CS(=O)(=O)c1ccccc1C(=O)NC1CCCc2ccccc21 (stereo not given),-6,-1,-3,1,37*
CCc1nc2nc(C)c(NS(=O)(=O)c3ccc(Br)s3)c(=O)n2[nH]1,-30,4,11,-1,31*
COc1ccc(/C(O)=C2/C(=O)C(=O)N(c3ccccn3)C2c2ccc(OC)c(OC)c2)cc1 (stereo not given),3,-6,-6,0,-1
COc1ccccc1CNC(=O)Cc1ccc(C)cc1,-19,2,-6,0,-2
CC(=O)NC1CC2CCCC(C1)N2C(=O)Nc1c(C)cccc1C (stereo not given),.,1,-6,.,.
CCOc1ccc(N(C)S(=O)(=O)c2c(C(=O)N3CCC(C)CC3)c(C)n(C)c2C)cc1,.,.,.,1,-2
Cc1nn(Cc2ccc(Cl)c(Cl)c2)c(C)c1NC(=O)c1noc2c1CCc1ccccc1-2,.,.,.,1,6
CCCCN1C(=O)c2ccc(C(=O)N(C)CC(=O)Nc3ccc(OCC)c(OCC)c3)cc2C1=O,.,-5,-13,.,.
CCCCN(CC)CCNC(=O)c1cc2c(=O)oc3ccc(C)cc3c2s1,.,.,.,1,-15
Cc1ccc(NC(=S)NC(NC(=O)c2ccco2)C(Cl)(Cl)Cl)cc1 (stereo not given),-3,0,-16,1,-2
SMILES,D2 antag,D2 ag-1,D2 PAM-1,D2 ag-2,D2 PAM-2
C/C(CC(=O)Nc1ccc2c(c1)OCCO2)=N\NC(=O)C(=O)Nc1ccccc1C,32*,-4,-4,-1,-6
COc1ccc(OC)c(CNc2nc3ccccc3n2CCN2CCCCC2)c1,34*,-5,-19,0,-21
CCC(C)(C)C(=O)Nc1ncc(S(=O)(=O)c2ccc([N+](=O)[O-])cc2)s1,-14,7,88*,6,31*
CCC(C)c1ccc(NC(=S)N2CCN(c3ccccn3)CC2)cc1 (stereo not given),20,3,2,30*,-5
Cc1[nH]c2ccccc2c1CCNS(=O)(=O)c1ccc(S(N)(=O)=O)cc1,55*,-4,-6,6,-16
Cc1ccc(/C=N/Nc2nncc(-c3ccccc3)n2)o1,51*,-4,-3,0,-10
CCCOc1ccc(C(=O)NNC(=S)NC(=O)c2ccccc2)cc1,-8,0,-17,45*,-18
Cc1cc([N+](=O)[O-])ccc1NC(=O)/C=C/c1cccs1,44*,-3,-27,-1,-20
CCN(CC)c1ccc(/C=C2\C(=N)N3N=C(CC(=O)N4CCOCC4)SC3=NC2=O)cc1,8,-1,-2,33*,-5
COc1ccc(Cl)cc1NC(=O)Cc1ccc(NC(=O)N2CCCCc3ccccc32)cc1,.,.,.,0,-9
COc1ccccc1NC(=O)CSc1oc(-c2cccs2)nc1S(=O)(=O)c1ccccc1,.,.,.,1,-11
N#CCc1ccc(NC(=O)/C=C/c2ccc([N+](=O)[O-])o2)cc1,32*,14,-7,0,0
Cc1ccc(NC(=O)Cn2cnc3sc(C)c(S(=O)(=O)N4CCN(c5ncccn5)CC4)c3c2=O)cc1F,.,.,.,0,5
CCOC(=O)Nc1sc(C(=O)N(CC)CC)c(C)c1C(=O)OCC,-11,-6,-11,1,45*
Cc1ccc2nc(SCC(=O)Nc3cccc(Cl)c3)nc(=O)n2c1,-14,3,-6,1,-6
CC1CCN(C(=O)CSc2nnc(-c3ccc(S(=O)(=O)N4CCOCC4)cc3)n2C)CC1,-17,-1,-8,0,53*
COC(=O)NCC(c1ccc2c(c1)OCO2)N1CCN(c2ccccc2)CC1 (stereo not given),-16,1,-19,7,2
Cc1ccc(Cl)cc1NC(=O)COC(=O)c1ccccc1O,4,-5,-4,-1,-4
CC(C)CC(=O)N1CCN(Cc2cccc(F)c2)CC1,-10,4,-5,16,0
COc1ccc(Cl)cc1NC(=O)C(C)N1CCN(c2ccccn2)CC1 (stereo not given),-1,-5,-4,31*,-10
Cc1cc(C)c2c(CC(=O)Nc3nnc(C(C)C)s3)coc2c1,.,.,.,0,-6
COc1ccc(N=Cc2ccccc2O)cc1,.,-2,-2,.,.
O=C(NCC(c1cccnc1)N1CCN(c2ccccc2)CC1)OCc1ccccc1 (stereo not given),-3,5,-4,0,31*
CN(CC(=O)Nc1cccc(F)c1)C(=O)c1ccc2c(c1)S(=O)(=O)N=C1CCCCCN12,-1,-5,-12,1,32*
